Assay outcomes: PubChem BioAssay, several laboratories
TcdB GH inh = blocks C. difficile toxin B glycohydrolase activity; 350,000 compounds, 0.24% hits; TcdB glycohydrolase enzymatic assay, plate reader; inhibition, % at 9.99 µM; P18177; AID 652162; in the data active means inhibition above about 10%
Autofluor counter = counter-screen for toxin protease inhibitors: compound fluorescence; compound autofluorescence counterscreen, microsphere flow cytometry; stronger effect = higher value; fluorescence intensity (no concentration beside the values); 360,000 compounds, 3.1% hits; AID 624483; in the data active means fluorescence intensity above about 16000; inconclusive means no clear call, values can overlap the other calls
BoNT F protease = blocks Botulinum neurotoxin F light chain protease; inhibition, % at 10 µM; 360,000 compounds, 0.22% hits; AID 588497; Multiplex microsphere protease cleavage assay, flow cytometry; in the data active means inhibition above about 35%, passing the limit was not always enough; inconclusive means no clear call, values can overlap the other calls; further: plate controls were buffer without enzyme for full effect and enzyme alone for no effect
BoNT A protease = blocks Botulinum neurotoxin A light chain protease; multiplex microsphere protease substrate cleavage, flow cytometry; inhibition, % at 10 µM; 360,000 compounds, 0.17% hits; further: plate controls were buffer without enzyme for full effect and enzyme alone for no effect
Anthrax LF prot = anthrax lethal factor protease inhibition. P15917. multiplex microsphere protease cleavage assay, LF. inhibition, % at 10 µM. 360,000 compounds, 0.12% hits; further: plate controls were buffer without enzyme for full effect and enzyme alone for no effect
Starred values were filed as active, the others as inactive. The sample as a whole holds a higher share of hits than the screen did. Unless noted, no stated cut-off is given here; in the data, active means inhibition above about 30%; inconclusive means no clear call, values can overlap the other calls; inactive means below that.

How did COc1cccc(C#Cc2ccc3c(c2)[C@H]2[C@H](CCN2S(=O)(=O)c2ccccc2)[C@H](CO)N3)c1 do in these assays?
TcdB GH inh: 0

Results for COc1ccc(C(=O)c2nc3c(n2O)CCCC3)cc1OC ?
Autofluor counter: 4898; BoNT F protease: -21; BoNT A protease: -3; Anthrax LF prot: -1

How did COc1ccccc1NC(=O)N[C@H]1CC[C@@H](CCn2cc(-c3ccccc3)nn2)O[C@@H]1CO do in these assays?
TcdB GH inh: 1

What do the screens show for `CCCC(=O)Nc1cccc(NC(=O)c2ccc(C)c([N+](=O)[O-])c2)c1`?
Autofluor counter: 23307*; BoNT F protease: 0; BoNT A protease: inconclusive; Anthrax LF prot: -1

How did O=C(Cc1ccccc1)N1CCCC1c1ccccc1 (stereo unspecified) do in these assays?
Autofluor counter: 21410*; BoNT F protease: -6; BoNT A protease: -2; Anthrax LF prot: -2

How did COc1cccc(-c2cc(C(=O)N3CCN(c4ncccn4)CC3)c3ccccc3n2)c1 do in these assays?
Autofluor counter: 3136; BoNT F protease: -1; BoNT A protease: 0; Anthrax LF prot: 2

How did O=C1NC(=O)C2(Cc3ccccc3N3CCCC32)C(=O)N1c1cccc(Cl)c1 (stereo unspecified) do in these assays?
Autofluor counter: 20287*; BoNT F protease: 1; BoNT A protease: inconclusive; Anthrax LF prot: 1

How did Cc1ccccc1OCCCCCn1ccnc1 do in these assays?
Autofluor counter: 24874*; BoNT F protease: -4; BoNT A protease: -2; Anthrax LF prot: 0

Results for COC(=O)c1ccc(NC(=O)c2ccc(CN3CCOCC3)cc2)cc1 ?
Autofluor counter: 16430*; BoNT F protease: 2; BoNT A protease: 0; Anthrax LF prot: 0

Results for O=S(=O)(N[C@H]1CC[C@@H](CCn2cc(-c3cccc(F)c3)nn2)O[C@@H]1CO)c1ccc(Cl)cc1 ?
TcdB GH inh: 0

How did COCC(=O)N1CCCCN2[C@H](CO)[C@H](c3ccc(C#Cc4cccnc4)cc3)[C@@H]2C1 do in these assays?
TcdB GH inh: 0

What do the screens show for `CC1CCCCC1NC(=O)COC(=O)c1ccc(S(=O)(=O)NCc2ccco2)cc1` (stereo unspecified)?
Autofluor counter: 21167*; BoNT F protease: 6; BoNT A protease: 4; Anthrax LF prot: -7

What do the screens show for `CN1CCN(NC(=O)c2cc([N+](=O)[O-])cc([N+](=O)[O-])c2)CC1`?
Autofluor counter: 18837*; BoNT F protease: -2; BoNT A protease: 2; Anthrax LF prot: 1

Results for CO[C@H]1CN(C)C(=O)c2cc(NC(=O)Nc3ccccc3)ccc2OC[C@H](C)N(C(C)=O)C[C@H]1C ?
TcdB GH inh: 2

How did O=C(CCC(=O)OCC(F)(F)C(F)F)Nc1ccc(Cl)cc1 do in these assays?
Autofluor counter: 17876*; BoNT F protease: 6; BoNT A protease: inconclusive; Anthrax LF prot: -13

How did COc1ccc(NC(=O)Nc2ccc3c(c2)C(=O)N([C@H](C)CO)C[C@@H](C)[C@@H](CN(C)S(=O)(=O)c2ccc(Cl)cc2)O3)cc1 do in these assays?
TcdB GH inh: 0

Results for Cc1noc(C)c1NC(=O)NCC[C@H]1CC[C@H](NC(=O)Cc2cccnc2)[C@H](CO)O1 ?
TcdB GH inh: 0

Results for Cc1cc(Br)ccc1NC(=O)CNC(=O)CSc1n[nH]c(N)n1 ?
Autofluor counter: 3808; BoNT F protease: 40*; BoNT A protease: 1; Anthrax LF prot: -9

What do the screens show for `COc1nnc(-c2ccc(N3CCCCC3)c(NC(C)=O)c2)c2ccccc12`?
Autofluor counter: 19145*; BoNT F protease: 2; BoNT A protease: inconclusive; Anthrax LF prot: 2

How did O=[N+]([O-])c1ccc(Cl)c(/C=N/n2c(-c3ccncc3)n[nH]c2=S)c1 do in these assays?
TcdB GH inh: 5; Autofluor counter: 4200; BoNT F protease: inconclusive; BoNT A protease: 4; Anthrax LF prot: 37*

How did COc1cc(/C=C2\SC(=S)N(C(C(=O)O)c3ccccc3)C2=O)cc(OC)c1OC (stereo unspecified) do in these assays?
TcdB GH inh: 0; Autofluor counter: 2516; BoNT F protease: 2; BoNT A protease: 2; Anthrax LF prot: 0

Results for CCNc1nc(N)nc(Oc2ccc(OCc3ccccc3)nn2)n1 ?
TcdB GH inh: 1; Autofluor counter: 8311; BoNT F protease: -6; BoNT A protease: -1; Anthrax LF prot: -3

How did COC(=O)C(C)N(C(=O)c1ccc(C(=O)c2ccccc2)cc1)c1c(C)cccc1C (stereo unspecified) do in these assays?
Autofluor counter: 11141; BoNT F protease: 6; BoNT A protease: 0; Anthrax LF prot: -4

What do the screens show for `CCOc1cc(NC(=S)Nc2cccc(C)c2)c(OCC)cc1NC(=O)CC(C)C`?
Autofluor counter: 22828*; BoNT F protease: -4; BoNT A protease: -1; Anthrax LF prot: -2

Results for O=C(c1cccn2c(=O)c3cc(Br)ccc3nc12)N1CCN(c2ccccn2)CC1 ?
Autofluor counter: 18386*; BoNT F protease: 11; BoNT A protease: 7; Anthrax LF prot: 1

Results for Brc1c(CSc2nncn2-c2ccccc2)nc2sccn12 ?
Autofluor counter: 19506*; BoNT F protease: 5; BoNT A protease: 3; Anthrax LF prot: -6

How did Cc1cccc(Nc2nc(N)nc(CN3CCN(c4ccccc4)CC3)n2)c1 do in these assays?
Autofluor counter: 23528*; BoNT F protease: -5; BoNT A protease: inconclusive; Anthrax LF prot: -3

Results for COc1ccc(/C=C/C(=O)c2cc(Cl)ccc2O)c(OC)c1 ?
TcdB GH inh: -1; Autofluor counter: 6049; BoNT F protease: -8; BoNT A protease: -1; Anthrax LF prot: -12

Results for Cc1ccc(S(=O)(=O)N(C)C[C@@H]2Oc3ccc(NC(=O)CCCCCC(=O)Nc4ccccc4N)cc3CC(=O)N([C@H](C)CO)C[C@@H]2C)cc1 ?
TcdB GH inh: -1

What do the screens show for `COc1ccc(-c2cnc3c(c2)C(=O)N([C@@H](C)CO)C[C@H](C)[C@@H](CN(C)Cc2cccnc2)O3)cc1`?
TcdB GH inh: -1

How did O=C1NC(=O)N(Cc2ccccc2Cl)C(=O)/C1=C/N1CCOCC1 do in these assays?
Autofluor counter: 23148*; BoNT F protease: -3; BoNT A protease: 0; Anthrax LF prot: -1

What do the screens show for `C[C@H](CO)N1C[C@H](C)[C@@H](CN(C)Cc2ccc(C(F)(F)F)cc2)OCCCC[C@H](C)Oc2ccc(NS(=O)(=O)c3ccc(Cl)cc3)cc2C1=O`?
TcdB GH inh: 0

How did COC(=O)c1cccnc1N1CCN(c2ccccc2F)CC1 do in these assays?
Autofluor counter: 23700*; BoNT F protease: 0; BoNT A protease: inconclusive; Anthrax LF prot: -4

How did O=S(=O)(Nc1ccc2c(c1)nc1n2CCN(Cc2ccccc2)C1)c1ccc(F)cc1 do in these assays?
Autofluor counter: 24166*; BoNT F protease: -12; BoNT A protease: 2; Anthrax LF prot: 3
